The values that follow come from ChEMBL document CHEMBL1157539, “Thousands of chemical starting points for antimalarial lead identification” (Nature, 2010).

What all share (format): functional
Test [1] has as its system Plasmodium falciparum. The test is described as follows: GSK_TCMDC: Inhibition of Plasmodium falciparum 3D7 in whole red blood cells, using parasite LDH activity as an index of growth. Test compounds present at 2uM.
The test system of test [2] is Plasmodium falciparum. The test is described as follows: GSK_TCMDC: Inhibition of Plasmodium falciparum Dd2 in whole red blood cells, using parasite LDH activity as an index of growth. Test compounds present at 2uM.
The test system of a further test is HepG2. The test is described as follows: GSK_TCMDC: Percent inhibition of human HepG2 cell line. Test compounds present at 10uM.

Molecules are shown by their SMILES.

Consider `O=C(Cn1c(CCc2cccc(F)c2F)nc(=O)c2ccccc21)N(CCCN1CCCC1)Cc1ccc(-c2ccc(C(F)(F)F)cc2)cc1.O=C(O)C(O)C(O)C(=O)O`, for which the Inhibition in the test on Plasmodium falciparum [1] is recorded as 100%; in the test on Plasmodium falciparum [2] it was 80%; in the test on HepG2, 54%.

In the case of `Cc1cc(NC(=O)NCCN2CCC(NS(=O)(=O)c3ccc(C(F)(F)F)cc3)C2)c2ccccc2n1.O=C(O)C(F)(F)F` (stereo unspecified), the Inhibition was determined as 96% with Plasmodium falciparum [1], 39% in the test on Plasmodium falciparum [2] and 15% with HepG2.

Regarding `O=C(Nc1ccc(Br)cc1)N(CCN1CCOCC1)CC(O)COCc1ccc(F)cc1.O=C(O)C(F)(F)F` (stereo unspecified), the figures for the Inhibition with Plasmodium falciparum [1], with Plasmodium falciparum [2] and in the test on HepG2 were 90%, 3% and 5%, respectively.

On to `Cl.O=C(/C=C/c1ccc(F)cc1)NC1CCC(CCN2CCc3ccccc3CC2)CC1` (stereo unspecified), for which the Inhibition is on record as 91% with Plasmodium falciparum [1], 36% with Plasmodium falciparum [2] and 27% in the test with HepG2.

Regarding `CC(=O)c1c[nH]c(C(=O)Nc2ccc(-c3cn4ccccc4n3)cc2)c1`, the Inhibition with Plasmodium falciparum [1] is on record as 98%; in the test on Plasmodium falciparum [2], 95%; in the test with HepG2, 20%.

With `CC(C)CC(NC(=O)c1ccc(F)cc1)C(=O)N[C@H](/C=N/N1CCNC1=O)CC(C)C` (stereo partly specified), the Inhibition is reported as 89% with Plasmodium falciparum [1], 84% in the test on Plasmodium falciparum [2] and 0% with HepG2.

As for `Cn1nc(-c2ccc(S(=O)(=O)N3CCC(CCN4CCC(c5c[nH]c6ccccc56)CC4)CC3)s2)cc1C(F)(F)F`, the Inhibition amounted to 94% in the test on Plasmodium falciparum [1], 22% in the test with Plasmodium falciparum [2] and 40% with HepG2.

Regarding `CN1CCCN(c2ccnc3cc4c(cc23)N(C(=O)c2ccc(Cl)cc2Cl)CC4)CC1.Cl`, the Inhibition in the test with Plasmodium falciparum [1] came to 100%; in the test with Plasmodium falciparum [2], 51%; in the test on HepG2, 6%.

For `CC(C)C(C)(C#N)NC(=O)CSc1nc2ccc([N+](=O)[O-])cc2s1` (stereo unspecified), the figures for the Inhibition with Plasmodium falciparum [1], in the test on Plasmodium falciparum [2] and in the test on HepG2 were 95%, 81% and 0%, respectively.

On to `CN1CCC(NCc2cccc(-c3ccc(S(=O)(=O)NCc4ccccc4)cc3)c2)CC1.O=C(O)C(F)(F)F`, for which the Inhibition came to 100% in the test with Plasmodium falciparum [1], 93% in the test with Plasmodium falciparum [2] and 61% in the test on HepG2.

As for `O=C(Nc1ccc2c(c1)OCO2)c1cc(-c2cccnc2)cnc1NCc1ccc2c(c1)OCO2`, the Inhibition in the test with Plasmodium falciparum [1] amounted to 87%; in the test with Plasmodium falciparum [2], 1%; in the test with HepG2, 2%.

Consider `CN(C)c1ccc(Br)c(Br)c1`, for which the figures for the Inhibition in the test on Plasmodium falciparum [1], with Plasmodium falciparum [2] and with HepG2 were 86%, 0% and 17%, respectively.

Turning to `COc1cc(C2CCN(CCCCNC(=O)c3ccc(NC(=O)c4ccc(Cl)c(Cl)c4)cc3)CC2)ccc1OC(C)C`, the Inhibition in the test on Plasmodium falciparum [1] worked out at 100%; with Plasmodium falciparum [2] it was 96%; in the test on HepG2, 45%.

With `CC(C)(C)NCCN(Cc1ccc(-c2ccc(C(F)(F)F)cc2)cc1)C(=O)Cn1c(CCc2cccc(F)c2F)nc(=O)c2ccccc21`, the Inhibition is 99% in the test with Plasmodium falciparum [1], 68% in the test on Plasmodium falciparum [2] and 46% in the test with HepG2.

In the case of `CSc1ccc(NC(=O)Nc2cc(C)nc3ccccc23)cc1`, the figures for the Inhibition with Plasmodium falciparum [1], in the test on Plasmodium falciparum [2] and with HepG2 were 100%, 23% and 7%, respectively.

With `Br.CC1(C)NC(N)=NC(=N)N1OCCCCOc1ccccc1`, the figures for the Inhibition with Plasmodium falciparum [1], with Plasmodium falciparum [2] and with HepG2 were 95%, 95% and 60%, respectively.

Regarding `Cl.Nc1c2c(nc3ccc(NC(=O)c4ccc([N+](=O)[O-])cc4)cc13)CCCC2`, the values for the Inhibition in the test on Plasmodium falciparum [1], in the test with Plasmodium falciparum [2] and in the test with HepG2 were 100%, 72% and 19%, respectively.

For the compound `CC(=O)O.CCC[C@@H]([C@@H](CC1CCCCC1)C(=O)N[C@H](C(=O)Nc1nccc(N)n1)C(C)(C)C)N(O)C=O`, the figures for the Inhibition in the test with Plasmodium falciparum [1], in the test with Plasmodium falciparum [2] and in the test on HepG2 were 96%, 82% and 25%, respectively.

For `COc1cc(C2Nc3ccc4ccccc4c3C3=C2C(=O)CC(C)(C)C3)ccc1Oc1ccc([N+](=O)[O-])cc1C#N` (stereo unspecified), the Inhibition is reported as 99% in the test with Plasmodium falciparum [1], 94% in the test with Plasmodium falciparum [2] and 8% in the test on HepG2.

In the case of `CCNC(=O)NC1CCN(Cc2c(-c3cccs3)nc3ccccc3c2C(=O)N[C@@H](C)C2CCCCC2)CC1`, the Inhibition in the test on Plasmodium falciparum [1] is reported as 95%; in the test with Plasmodium falciparum [2] it was 96%; with HepG2, 0%.

In the case of `COc1cc2nccc(Nc3ccc(OCc4ccc(NC(C)=O)cc4)cc3)c2cc1OC.Cl`, the Inhibition with Plasmodium falciparum [1] is given as 100%; in the test on Plasmodium falciparum [2], 95%; with HepG2, 24%.

With `CC(C)CCN(Cc1cncn1Cc1cccc(Cl)c1)C(=O)c1cncc(-c2ccccc2)c1`, the Inhibition is 99% in the test with Plasmodium falciparum [1], 0% with Plasmodium falciparum [2] and 9% in the test with HepG2.

`Cc1cccc2nc(-c3ccc(-c4cccc(CNCc5ccc(S(C)(=O)=O)cc5)c4)s3)[nH]c12.O=C(O)C(F)(F)F`: the Inhibition was 100% in the test on Plasmodium falciparum [1], 91% in the test with Plasmodium falciparum [2] and 31% in the test on HepG2.

Consider `COC(=O)c1ccccc1COc1ccc(CC2(NC(=O)[C@H](Nc3ccc(C#N)c4ccccc34)C(C)(C)C)CCCC2)cc1`, for which the Inhibition in the test on Plasmodium falciparum [1] is on record as 95%; with Plasmodium falciparum [2], 82%; with HepG2 it was 1%.

`COc1ccc2ccccc2c1CCCCN1CCN(CC(c2ccc(F)cc2)N2CCC2)CC1.O=C(O)C(F)(F)F` (stereo unspecified): the values for the Inhibition with Plasmodium falciparum [1], in the test with Plasmodium falciparum [2] and in the test with HepG2 were 98%, 51% and 51%, respectively.

Turning to `CC(=O)Nc1ccc(NC(=O)c2cc(-c3ccc(C)cc3O)n[nH]2)cc1`, the values for the Inhibition in the test with Plasmodium falciparum [1], in the test on Plasmodium falciparum [2] and in the test with HepG2 were 100%, 78% and 0%, respectively.

On to `COc1ccccc1N(C)CCNc1cc(C)nc(Nc2ccccc2)n1`, for which the values for the Inhibition in the test with Plasmodium falciparum [1], with Plasmodium falciparum [2] and in the test with HepG2 were 96%, 13% and 10%, respectively.
